The values that follow come from PubChem BioAssay (NCATS).

“And” between values parts separate entries of the source, which are not always exact repeats. Equal values may be shown once. Results filed as inconclusive are left out. A number with no mark means an inactive call. The source made the active and inactive calls. The call rests on the fitted dose curve; in most records, active means well fitted curve in the direction sought with a large enough effect; inconclusive means small, poorly fitted or top-dose-only effect, or another doubt; inactive means no such curve, though single readings can be large; an effect the other way counts as inactive or inconclusive.

The subject of one experiment is AS120. Kind of experiment: qHTS profiling for inhibitors of Plasmodium falciparum proliferation (AID 504749). The note with it: P. falciparum in erythrocytes, SYBR Green DNA, 72 h; series mostly up to 28.7 µM. Put shortly:
(§1)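 P. falciparum-infected erythrocytes (0.3% parasitemia, 2.5% hematocrit) incubated with compound 72 h at 37 C, 5% CO2. Parasite DNA detected by SYBR Green after lysis, overnight at room temperature; normalised to 0.29 uM artemisinin and DMSO.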

For a further experiment, the system named is CP203. The description is as above. The note with it: P. falciparum in erythrocytes, SYBR Green DNA, 72 h; series mostly up to 28.7 µM. Put shortly:
as §1

Another experiment has as its system CP215. The experiment is described as above. The note with it: P. falciparum in erythrocytes, SYBR Green DNA, 72 h; series mostly up to 28.7 µM. Put shortly: as §1
The subject of the next experiment is CP250. The experiment is described as above. The note with it: P. falciparum in erythrocytes, SYBR Green DNA, 72 h; series mostly up to 12.8 µM. Put shortly:
as §1

Another experiment relates to CP265. Described as above. The conditions noted are these: P. falciparum in erythrocytes, SYBR Green DNA, 72 h; series mostly up to 12.8 µM. Put shortly: as §1
A further experiment relates to CP268. The description is as above. The note with it: P. falciparum in erythrocytes, SYBR Green DNA, 72 h; series mostly up to 28.7 µM. Put shortly: as §1
For another experiment, the system named is CP291. The experiment is described as above. The conditions noted are these: P. falciparum in erythrocytes, SYBR Green DNA, 72 h; series mostly up to 28.7 µM. Put shortly: as §1
For the next experiment, the system named is DIV14. The experiment is described as above. The conditions noted are these: P. falciparum in erythrocytes, SYBR Green DNA, 72 h; series mostly up to 28.7 µM. Put shortly:
as §1

The next experiment has as its system ICS. The description is as above. The note with it: P. falciparum in erythrocytes, SYBR Green DNA, 72 h; series mostly up to 28.7 µM. Put shortly:
as §1

Another experiment relates to W2. The description is as above. The note with it: P. falciparum in erythrocytes, SYBR Green DNA, 72 h; series mostly up to 12.8 µM. Put shortly:
as §1

The target of experiment [1] is Cytochrome P450 2D6 (Homo sapiens) (UniProt P10635). Kind of experiment: qHTS Assay for Inhibitors and Substrates of Cytochrome P450 2D6 (AID 891). Put shortly:
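Human CYP2D6 (5 nM) with 30 uM Luciferin-ME EGE (at Km) in 100 mM KPO4, compound preincubated 10 min, then NADPH regeneration system for 60 min at room temperature. Luciferin read by luminescence; normalized to 1.43 uM quinidine.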

The test system of another experiment is CP260. The experiment in a line: qHTS profiling for inhibitors of Plasmodium falciparum proliferation (AID 504749). The conditions noted are these: P. falciparum in erythrocytes, SYBR Green DNA, 72 h; series mostly up to 28.7 µM. Put shortly:
as §1

The next experiment deals with DIV17. The experiment is described as above. The conditions noted are these: P. falciparum in erythrocytes, SYBR Green DNA, 72 h; series mostly up to 28.7 µM. Put shortly:
as §1

Another experiment deals with P93_24. Described as above. The conditions noted are these: P. falciparum in erythrocytes, SYBR Green DNA, 72 h; series mostly up to 28.7 µM. Put shortly: as §1
A further experiment relates to PC26. The description is as above. The note with it: P. falciparum in erythrocytes, SYBR Green DNA, 72 h; series mostly up to 28.7 µM. Put shortly:
as §1

Another experiment concerns TAB165. Described as above. The note with it: P. falciparum in erythrocytes, SYBR Green DNA, 72 h; series mostly up to 28.7 µM. Put shortly: as §1
The next experiment relates to TAB113. Described as above. The note with it: P. falciparum in erythrocytes, SYBR Green DNA, 72 h; series mostly up to 28.7 µM. Put shortly:
as §1
Further: nearly all actives have a fitted effect of over 60% in size.
Potency means the concentration at half of the fitted maximal effect.

Cytochrome P450 2D6 (Homo sapiens), sequence (P10635 whole entry, looked up): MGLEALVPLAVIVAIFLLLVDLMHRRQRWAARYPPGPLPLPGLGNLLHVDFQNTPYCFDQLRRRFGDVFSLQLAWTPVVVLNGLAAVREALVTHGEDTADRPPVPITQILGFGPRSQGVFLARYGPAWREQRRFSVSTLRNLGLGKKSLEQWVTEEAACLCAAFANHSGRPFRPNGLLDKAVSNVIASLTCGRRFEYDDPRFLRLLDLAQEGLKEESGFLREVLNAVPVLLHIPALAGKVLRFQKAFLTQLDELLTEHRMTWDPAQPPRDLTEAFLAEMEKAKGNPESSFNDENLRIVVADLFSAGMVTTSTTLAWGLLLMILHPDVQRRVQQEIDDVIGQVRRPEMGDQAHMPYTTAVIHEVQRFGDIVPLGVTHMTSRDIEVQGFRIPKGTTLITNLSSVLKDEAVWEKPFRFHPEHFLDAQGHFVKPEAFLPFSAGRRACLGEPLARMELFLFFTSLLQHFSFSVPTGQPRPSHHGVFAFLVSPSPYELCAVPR

With `C[C@@]12CCC(=O)C=C1C=C[C@H]1[C@H]3CC[C@](O)(CCC(=O)O)[C@]3(C)CC[C@@H]12`, the Potency result in the experiment with AS120, in the experiment on CP203, in the experiment on CP215, in the experiment on CP250, in the experiment with CP265 and with CP268 was “inactive” throughout. Further, the Potency entry with CP291 and in the experiment with DIV14 was “inactive” each time. The Potency was 3.55 µM (active) in the experiment on ICS and 5.73 µM (active) with W2.
Regarding `CC[C@H]1CN2CC[C@@H]1C[C@H]2[C@@H](O)c1ccnc2ccc(OC)cc12`, in experiment [1], the Potency is 3.16 µM (active).
On to `NCC[C@H](O)C(=O)N[C@H]1C[C@@H](N)[C@@H](O[C@H]2O[C@@H](CN)[C@@H](O)[C@@H](O)[C@@H]2N)[C@@H](O[C@H]2O[C@@H](CO)[C@@H](O)[C@@H]2O)[C@@H]1O`, for which the Potency result in the experiment with AS120, in the experiment on CP203, in the experiment on CP215, in the experiment on CP250, in the experiment with CP260 and with CP265 was “inactive” throughout. In addition, the Potency result in the experiment on CP268, in the experiment with CP291, in the experiment with DIV14, with DIV17, in the experiment on ICS and with P93_24 was “inactive” in each case. The Potency result with PC26, with TAB165 and in the experiment on W2 was “inactive” each time.
In the case of `CCN(CC)C(=O)N[C@@H]1C[C@H]2c3cccc4[nH]cc(c34)C[C@@H]2N(C)C1`, the Potency in experiment [1] was 0.0158 µM (active).
Still for that read-out and setting: as for `C=C[C@H]1CN2CC[C@@H]1C[C@H]2[C@@H](O)c1ccnc2ccccc12`, the figure is 3.16 µM (active) and 501 nM (active).
On to `N[C@H]1C[C@H]1c1ccccc1`, for which the Potency result with AS120, in the experiment with CP203, with CP215, in the experiment on CP250, in the experiment with CP265 and in the experiment on CP268 was “inactive” each time. The Potency result in the experiment with CP291, in the experiment with DIV14, in the experiment on DIV17, with ICS, with P93_24 and with PC26 was “inactive” in each case. For the same compound, the Potency entry in the experiment with TAB113, in the experiment on TAB165 and with W2 was “inactive” in each case.
Regarding `CN1CCc2cc3c(cc2[C@@H]1O)OCO3`, the Potency in experiment [1] is 7.94 µM (active).
For the compound `CC(=O)O[C@H]1CC[C@@]2(C)C(=CC[C@@H]3[C@H]2CC[C@]2(C)C(=O)CC[C@H]32)C1`, the Potency result in the experiment with AS120, in the experiment on CP203, in the experiment on CP215, in the experiment with CP250, with CP260 and in the experiment on CP265 was “inactive” throughout. Further, the Potency result in the experiment with CP268, with CP291, in the experiment with DIV14, with DIV17, in the experiment with ICS and in the experiment with P93_24 was “inactive” each time. In addition, the Potency result in the experiment with PC26, in the experiment with TAB113, in the experiment on TAB165 and with W2 was “inactive” in each case.
Take `CC[N@+]1(C)CCC[C@@H](OC(=O)C(O)(c2ccccc2)c2ccccc2)C1`: in experiment [1], the Potency was 5.01 µM (active).
The same measure, in the same setting: as for `COc1cc2c(cc1OC)[C@H](C)NCC2`, the entry is “inactive”.
Regarding `CN[C@@H](C)[C@H]1CC[C@@H](N)[C@@H](O[C@@H]2[C@@H](O)[C@@H](O[C@H]3OC[C@@](C)(O)[C@@H](NC)[C@@H]3O)[C@H](N)C[C@@H]2N)O1` (tested in a mixture with another compound), the Potency entry in the experiment on AS120, with CP203, in the experiment on CP250, in the experiment on CP260, with CP265 and with CP268 was “inactive” each time. The Potency entry in the experiment on CP291, in the experiment with DIV14, with DIV17, in the experiment with ICS, in the experiment on P93_24 and in the experiment with PC26 was “inactive” in each case. For the same compound, the Potency entry in the experiment with TAB113, in the experiment with TAB165 and with W2 was “inactive” in each case.
